# ChEMBL document CHEMBL3988442, “University of Dundee, Small-Polar-MMV Screening Library” (2021)
# The campaign covered roughly 48,000 compounds. About 13,000 (27%) showed an effect of 50% or more. The list shows a part of the results.
# System: Wolbachia pipientis
# Assay: Anti-Wolbachia Cell-Based Screen
# Type: functional
# Parameters: scale not given: in the data most compounds retested in dose-response had high values
# Details: 5 µM
row,Compound,Percent Effect [%]
1,CCS(=O)(=O)N1CCO[C@H]2[C@H](Oc3ncccc3F)CC[C@@H]21.O=C(O)C(F)(F)F,5.015
2,CC(C)(C)n1ncc(NCc2ccccc2)c(Cl)c1=O,-16.67
3,CCN(Cc1ccoc1)C(C(N)=O)c1ccc(C#N)cc1 (stereo unspecified),0.4454
4,Cc1ccc(C(=O)N2CCn3cnc(COCC4CC4)c3C2)cn1.O=C(O)C(F)(F)F,-1.031
5,Cc1cc(-c2nn(C)c(Cl)c2CN2CCOCC2CC(N)=O)no1 (stereo unspecified),-10.25
6,Cn1c(C(F)(F)F)nn(CCNC(=O)c2ccccn2)c1=O,-5.949
7,CC(C)c1nc(C2CCCN(C(=O)CCCn3ccnc3)C2)no1 (stereo unspecified),94.72
8,Cc1nc(CN2CCc3ncnc(C4CCOC4)c3CC2)cs1.O=C(O)C(F)(F)F (stereo unspecified),-5.983
9,Cc1cccc(NC(=O)C2CCCN2C(=O)c2ccco2)c1C (stereo unspecified),-37.39
10,CNCC(=O)Nc1cccc(-c2cnc(NCCO)nc2)c1,140.4
11,CCCc1nc(CN(C)CC2CCN(CCO)CC2)no1,-5.007
12,COc1cccc2c(=O)n(CCN3CCNCC3)cnc12,4.244
13,COCCN1C[C@H]2CC[C@@]3(N=C(C)N(CC4CC4)C3=O)[C@H]2C1.O=C(O)C(F)(F)F,-0.9614
14,Cc1cc(F)c(C(C(=O)O)N2CCN(Cc3ccccn3)CC2)cc1Cl (stereo unspecified),7.172
15,CCS(=O)(=O)N1C[C@@H]2CN(Cc3cccs3)CCO[C@@H]2C1.O=C(O)C(F)(F)F,3.582
16,CC(C)(C)c1ncc(C(=O)NCCNC(=O)c2ccc(O)cc2)s1,102.8
17,CNC(=O)N1CCc2nc(C(=O)Nc3cccnc3)sc2CC1,-5.762
18,C[C@@H](CO)Nc1cc(-c2cn[nH]c2)ncn1,112.5
19,N#Cc1ccc(N2CCC3(CCC(=O)N3Cc3ccncc3)CC2)nc1.O=C(O)C(F)(F)F.O=C(O)C(F)(F)F,101
20,CN(CCCNC(=O)N1CCCC1c1ccsc1)c1ccccn1 (stereo unspecified),7.927
21,CC(=O)NCCNC(=O)c1sc(-c2ccc(Cl)s2)nc1C,-4.935

row,Compound,Percent Effect [%]
1,Cc1ccc(C(=O)N2CCSCC2)cc1NC(=O)NCCO,-7.623
2,CN1CCOC(CNCc2nc(-c3cccnc3)no2)C1 (stereo unspecified),17.39
3,Cc1ccccc1CN(C)C(=O)c1ccoc1,-7.893
4,Cc1cccc(CN2C(=O)CCC23CCN(C(=O)N2CCCC2)CC3)n1.O=C(O)C(F)(F)F,96.5
5,CCCc1nccn1CCn1cnc2ccsc2c1=O,-10.48
6,CN(Cc1ccc(Cl)s1)C(=O)NCCC(=O)N1CCCCCC1,-2.265
7,CCc1nc(C2CCCN2C(=O)C2=COCC2)no1 (stereo unspecified),-4.333
8,CCC(C(=O)N(Cc1ccccn1)C1CCCCC1)n1cccn1 (stereo unspecified),5.317
9,COCC1CN(Cc2ccc(C)o2)Cc2cn(C)nc21.O=C(O)C(F)(F)F.O=C(O)C(F)(F)F (stereo unspecified),-19.49
10,CCN(CCN1CCCCCC1)C(=O)c1cnc(-c2cccnc2)nc1,-4.892
11,O=C(c1ccc2nncn2c1)N1CCCC(n2ccnc2)C1 (stereo unspecified),105.7
12,CC(NC(=O)c1ccc2c(c1)OCC(=O)N2)c1ccccc1F (stereo unspecified),-1.956
13,Cc1nc(N)sc1C(=O)N1CCCC(COc2ccc(F)cc2)C1 (stereo unspecified),-20.41
14,O=C(CNC(=O)Nc1c(F)cccc1Oc1ccccc1)NC1CC1,-0.6876
15,O=C(CN1CCNCC1)NCc1ccc2sccc2c1,-21.43
16,CCOc1cccc(CNc2cnn(CC(C)C)c2CC)c1,-19.91
17,COc1cc(-c2n[nH]c(CCN)n2)cc(OC)c1OC,136.2
18,COc1ccccc1OCCNS(=O)(=O)N1CCOCC1,86
19,Cc1ccccc1NS(=O)(=O)c1ccc(C(=O)O)cc1F,0.9629
20,CN1CCN(C(=O)c2nc3c(s2)CCCN3C(=O)C2CC2)CC1.O=C(O)C(F)(F)F,-2.349
21,Cc1noc(C)c1CN(Cc1ccccc1)C(C)CN1CCOCC1 (stereo unspecified),-1.266

row,Compound,Percent Effect [%]
1,O=C(NCCCO)Nc1cccc(I)c1,5.16
2,COc1cccc(CCNC(=O)NC(C)C)c1O,-0.2442
3,CS(=O)(=O)N1CC[C@H](c2nc3ccc(C(F)(F)F)cc3[nH]2)C1,11.72
4,CNC(=O)N1CCc2cc(C(=O)NCC3CC3)c(NC(C)C)nc2CC1,0.2326
5,O=S(=O)(c1ccccc1)N1C(CN2CCOCC2)[C@]2(O)CC[C@H]1CC2 (stereo partly specified),83.09
6,COc1cc(F)ccc1C(C(=O)O)N(C)CCN1CCCC1 (stereo unspecified),-2.761
7,Cc1ccc2[nH]c(CN(C)Cc3ccccc3C(=O)O)nc2c1,-3.287
8,CC(NCCN1CCN(C(=O)C2CCCC2)CC1)c1nccs1 (stereo unspecified),4.028
9,COc1cc(N2CCCC(c3nccn3Cc3cccnc3)C2)ncn1 (stereo unspecified),-16.56
10,Cc1ccc(CN2CC[C@H]3[C@H]2CC(=O)N3c2ccsc2)o1.O=C(O)C(F)(F)F,12.94
11,O=C(O)C(F)(F)F.O=C(O)C(F)(F)F.c1cnc(NCc2ncn3c2CN(Cc2cccnc2)CCC3)nc1,4.407
12,CC(C)COC1CC2(CCN(Cc3nccn3C)CC2)C1.O=C(O)C(F)(F)F,-0.08907
13,CC(C)N(Cc1cnn(C)c1)CC1CCCN(S(C)(=O)=O)C1 (stereo unspecified),7.104
14,Cn1ccnc1-c1cnn(CC(=O)Nc2ccnn2C)c1,-5.253
15,COc1cc(C(=O)N(C)Cc2cc(C(=O)O)c(C)o2)cc(OC)c1OC,-0.7675
16,O=S(=O)(c1ccccc1F)N1CCC(Oc2cccnn2)CC1,-7.526
17,COc1ccc(-n2ccc(C(=O)N(CCN(C)C)C(C)C)n2)cc1,158.8
18,Cc1ccc(C)c(-n2cc(CN3CC[C@@H](O)C3)c(-c3ccccc3)n2)c1,7.715
19,Cc1nc(CN2C(=O)CC[C@@H]3[C@H]2CCN3C2CCOCC2)cs1.O=C(O)C(F)(F)F,88.53
